Source: PubChem BioAssay (NCI)
Compounds without any hit were thinned out: in the full panel of roughly 83,000, 20% have a hit.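 Growth was measured after 48 h exposure to one concentration of compound in 96-well plates. Values under 10 count as active.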 Values without a mark were called inactive. Calls of active or inactive are those of the source.

Tests used:
Test in all cases: NCI-60 one-dose screen, 48 h (100 = growth as untreated, 0 = no growth, -100 = all killed)
Conditions in all cases: 10 µM unless noted
HT29 colon = system: HT29 colon
SNB-75 CNS = system: SNB-75 CNS
SNB-19 CNS = system: SNB-19 CNS
U251 CNS = system: U251 CNS
PC-3 prostate = system: PC-3 prostate
SK-MEL-5 melanoma = system: SK-MEL-5 melanoma
UACC-62 melanoma = system: UACC-62 melanoma
LOX IMVI melanoma = system: LOX IMVI melanoma
SK-MEL-28 melanoma = system: SK-MEL-28 melanoma
SK-MEL-2 melanoma = system: SK-MEL-2 melanoma
SN12C renal = system: SN12C renal
TK-10 renal = system: TK-10 renal
ACHN renal = system: ACHN renal
CAKI-1 renal = system: CAKI-1 renal
A498 renal = system: A498 renal
CCRF-CEM leukemia = system: CCRF-CEM leukemia
MOLT-4 leukemia = system: MOLT-4 leukemia
EKVX NSCLC = system: EKVX NSCLC
UO-31 renal = system: UO-31 renal
SR leukemia = system: SR leukemia

Structure (SMILES) | growth (HT29 colon) | growth (SNB-75 CNS) | growth (SNB-19 CNS) | growth (U251 CNS) | growth (PC-3 prostate) | growth (SK-MEL-5 melanoma) | growth (UACC-62 melanoma) | growth (LOX IMVI melanoma) | growth (SK-MEL-28 melanoma) | growth (SK-MEL-2 melanoma) | growth (SN12C renal) | growth (TK-10 renal) | growth (ACHN renal) | growth (CAKI-1 renal) | growth (A498 renal) | growth (CCRF-CEM leukemia) | growth (MOLT-4 leukemia) | growth (EKVX NSCLC) | growth (UO-31 renal) | growth (SR leukemia)
Cc1ccc2c(c1)C(=O)/C(=C/c1ncc([N+](=O)[O-])n1C)O2 | -19.8% (active) | 73.8% | 11.8% | -19% (active) | -2.93% (active) | -38.5% (active) | -13% (active) | -3.36% (active) | -17.2% (active) | -57.8% (active) | -15.3% (active) | -29.8% (active) | 5.3% (active) | -32.1% (active) | 76.4% | 0.686% (active) | -2.13% (active) | – | – | –
CC(C)(C)c1ccc(S(=O)(=O)O)s1 | 106% | 92.4% | 95.5% | 105% | 52.7% | 109% | 93.8% | 102% | 112% | – | 97.7% | 110% | 96.3% | -3.29% (active) | 95.4% | 102% | 76.1% | 92.7% | 40.1% | 73.1%
O=C(c1ccccc1)c1ccco1 | 103% | 80.3% | 93.1% | 99.1% | 95.4% | 106% | 93% | 89.8% | 111% | 104% | 88.4% | 96% | 98.9% | – | 109% | 93.3% | 91.7% | – | – | 106%
C[n+]1ccc(C#N)c2ccccc21 | 65.1% | 85.7% | 109% | 104% | 107% | 99.1% | 115% | 85.5% | 106% | 77.5% | 104% | 129% | 81.9% | – | 95.3% | 54.1% | 64.5% | – | 55.4% | 67.5%
Cn1cc(-c2csc(-c3cn(C)c4ncccc34)n2)c2cc(Br)cnc21 | 100% | 73.1% | 98.5% | 87.9% | 68.5% | 79.3% | 82.9% | 81.9% | 92.1% | – | 89.4% | 115% | 95.5% | 85.3% | 79% | 80% | 85% | 84.4% | 100% | –
COc1ccc2nc(NC(=O)c3cc(-c4ccc(F)cc4)n4nc(-c5ccccc5)cc4n3)sc2c1 | 92.5% | 80.4% | 83.3% | 64.2% | 63.7% | 55.5% | 67.9% | 67.9% | 73.1% | – | 88.6% | 134% | 67.5% | 77.5% | 83.4% | 64.1% | 96.1% | 79.5% | 73.6% | 77.5%
Nc1nonc1-c1nc2ccccc2n1CC(=O)Nc1ccc2c(c1)COC2=O | 85.1% | 36.5% | 87.6% | 94.4% | 80% | 77.8% | 72.9% | 73.2% | 93.1% | 89.4% | 92.2% | 94.7% | 92.2% | 74.5% | 63.7% | – | 101% | – | 60.6% | –
O=C(Nc1nc2ccccc2s1)c1cc(-c2ccc(F)cc2)n2nc(-c3ccccc3)cc2n1 | 74.5% | 38.4% | 71.3% | 18.2% | 56.9% | 72.6% | 70.6% | 45.6% | 85.4% | – | 57.5% | 129% | 13.5% | 53.2% | -9.36% (active) | 21.6% | 61.9% | 68.8% | 51.4% | 18.6%
O=C(NN(C(=O)c1ccccc1)c1cccs1)c1ccccc1 | 98.5% | 90.7% | 100% | 111% | 83.4% | 101% | 88.1% | 93.7% | 115% | 107% | 97.1% | 91.7% | 104% | 110% | – | 93.8% | 107% | – | 66.1% | 100%
O=C(COC(=O)[C@H](C[Se][Se]C[C@H](NC(=O)c1ccc(Br)cc1F)C(=O)OCC(=O)c1ccc(F)cc1)NC(=O)c1ccc(Br)cc1F)c1ccc(F)cc1 | 3.66% (active) | -100% (active) | -86.3% (active) | -100% (active) | -51.6% (active) | -18.8% (active) | -4.12% (active) | -83% (active) | -90.6% (active) | – | -100% (active) | -97.6% (active) | -75.7% (active) | -91.4% (active) | -2.67% (active) | -56.2% (active) | -30% (active) | -69.9% (active) | -100% (active) | -39.3% (active)
COc1ccc2c(c1)C(=O)/C(=C/c1ccc([N+](=O)[O-])s1)O2 | -22.7% (active) | 12.2% | -5.72% (active) | -50.7% (active) | -15.7% (active) | -13.5% (active) | -48% (active) | -24.9% (active) | -33.9% (active) | -49.1% (active) | -8.43% (active) | -15.3% (active) | -54% (active) | 29.7% | 99.6% | 0.726% (active) | 5.68% (active) | – | -79.1% (active) | 11.4%
O=C(Nc1cccc(C(F)(F)F)c1)Nc1ccc(OCc2nnc(-c3ccc(Cl)cc3)o2)c(F)c1 | 60.2% | 39.4% | 69.9% | 52.7% | 45.9% | 77.5% | 68.8% | 63.5% | 73.5% | 78.7% | 77.3% | 81.3% | 51.2% | 80.1% | 79% | 60.8% | 66.7% | – | 73.9% | 66.3%
CCSc1nnc2n(Cc3ccccc3)c(=O)c3c(C)c(C(N)=O)sc3n12 | 100% | 69.4% | 108% | 103% | 97.3% | 95.8% | 97.7% | 95.6% | 109% | – | 103% | – | 93.7% | 85.8% | 84.2% | – | – | 99% | 67% | –
Oc1ccc(Cc2ccc(O)c(C3CC(c4ccc(Cl)cc4)=NN3)c2)cc1C1CC(c2ccc(Cl)cc2)=NN1 (configuration not stated) | 51% | 36.1% | 29.4% | 12.7% | 23.8% | 24.4% | 36.3% | – | 57.7% | -10.8% (active) | 24.9% | 21% | 16.5% | -49.4% (active) | 33.8% | 8.95% (active) | -5.34% (active) | -6.4% (active) | – | 3.43% (active)
C=C(C)[C@H]1CC/C(C)=C/CC[C@]2(C)O[C@H]2CC/C(COC(C)=O)=C\C1=O | 115% | 120% | 108% | 101% | 94.6% | 109% | 108% | 88.1% | 116% | – | 104% | 117% | 98.9% | – | 91.1% | 103% | 90.2% | 44.3% | 69.4% | 56.7%
O=C(C(=O)N1CCOCC1)c1ccc(OC2OC(CO)C(O)C(O)C2O)cc1 (configuration not stated) | 100% | 89.5% | 102% | 105% | 110% | 108% | 103% | – | 105% | 96.2% | 106% | 101% | 97.9% | 98.5% | 104% | 107% | 90.3% | 104% | 102% | 102%
C=C(C)[C@@H]1C/C=C(/C=O)CC[C@@H]2O[C@@]2(C)CC/C=C(\C)CC1 | 127% | 87.1% | 110% | 104% | 63.3% | 101% | 92.3% | 93.3% | 118% | – | 116% | – | 100% | 8.5% (active) | 124% | 137% | 133% | 69.8% | 122% | 125%
